Potency and Z-AUC data for ten compounds are collected here from PubChem BioAssay (NCATS).

Assay [1] in a line: qHTS to identify inhibitors of the type 1 interferon - major histocompatibility complex class I in skeletal muscle: primary screen against the NCATS Mechanism Interrogation Plate v5.0 (MIPE) Libary (AID 1347411). Further: nearly all actives have a fitted effect of over 65% in size. Further: potency means the concentration at half of the fitted maximal effect. In short, it runs like this:
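HLA-B HiBit myoblasts, dexamethasone-free medium + 4 ng/ml IFN-b, 24 h compound, 11-pt 1:3 from 46 uM final. Readout: Nano-Glo HiBiT lytic luminescence after 10 min lysis, RT.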
On the technique in general: qHTS replaces the single test concentration by a dilution series.

A short description of assay [2]: Primary qHTS for inhibitors of nuclear receptor binding SET domain protein 2 (NSD2) in an isogenic RCH-ACV NSD2 p.E1099K mutant (9B) (AID 1645876). Further: nearly all actives have a fitted effect of over 70% in size. Further: potency means the concentration at half of the fitted maximal effect.
Assay [3] in a line: Primary qHTS for inhibitors of nuclear receptor binding SET domain protein 2 (NSD2) in an RCH-ACV wild type WT cells (2C) (AID 1645877). Further: nearly all actives have a fitted effect of over 70% in size. Further: potency means the concentration at half of the fitted maximal effect.
The target in assay [4] is Glutathione peroxidase 1 (Homo sapiens) (UniProt P07203). Kind of assay: Primary qHTS Assay for Inhibitors of Recombinant Selenoprotein Glutathione Peroxidase 1 (GPX1) (AID 1845191). Further: nearly all actives have a fitted effect of over 65% in size. In short, it runs like this:
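GPX1 10 nM, GR 100 nM, GSH 1 mM, NADPH 0.5 mM, CHP 0.5 mM (final). 30-min cpd preincubation, RT. Ex340/Em450 read t=0, t=15 min.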

Assay [5] concerns the target Phospholipid hydroperoxide glutathione peroxidase GPX4 (Homo sapiens) (UniProt P36969). Briefly: Primary qHTS Assay for Inhibitors of Recombinant Selenoprotein Glutathione Peroxidase 4 (GPX4) (AID 1845192). Further: nearly all actives have a fitted effect of over 65% in size. Particulars: outcome: dose series up to 50 µM unless noted. In short, it runs like this: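 qHTS, GR-coupled: GPX4 200 nM + cpd 30 min RT → GSH 1 mM, NADPH 0.5 mM, GR 100 nM → CHP 0.5 mM start; fluor 340/450 at t0 and t15 min; no-enzyme wells as control.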

A short description of assay [6]: qHTS drug screen for cell cycle checkpoint inhibitors in PARPi-resistant BRCA-mutant ovarian cancer cell lines. (AID 1963452; calls by dose curve; further: potency means the concentration at half of the fitted maximal effect). Particulars: PEO1/OlaR viability, CellTiter-Glo luminescence, 96 h; for Z-AUC: stronger effect = lower value. The essentials: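 PEO1, PEO4 and PEO1/OlaR ovarian cancer cells, 600 per well, exposed 96 h at 37C to a dilution series. Viability read by CellTiter-Glo luminescence, normalized to DMSO and empty wells; activity summarized as Z-AUC.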

Assay [7] in a line: qHTS assay to identify inhibitors of the type 1 interferon - major histocompatibility complex class I in skeletal muscle: Counter screen cell viability and HiBit confirmation (AID 1347412). Further: potency means the concentration at half of the fitted maximal effect; nearly all actives have a fitted effect of over 60% in size. Particulars: iHSKM muscle cells + IFN-b, HiBiT or CellTiter-Glo, 24 h; HiBiT. The essentials:
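Duplicate plates, pinned identically: one read for HiBiT-tagged endogenous HLA-B luminescence, the other for ATP-content viability via CellTiter Glo. Cells were genome-engineered human myoblasts given 4 ng/ml IFN-b; compounds 12-pt, 1:3 from 46 uM final; 24 hr exposure.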

Assay [8] is described as follows: NCATS anti-infectives library activity on HEK293 viability as a counter-qHTS vs the C. elegans viability qHTS (AID 1745854). Further: on the % scale 0 is the no-effect control and ±100 the full control effect. In short, it runs like this:
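CellTiter-Glo luminescence, read on a CCD imager, scored viability of HEK293 cells after 24 hr compound exposure at 37C. Library tested in several concentrations, 1:5 steps, up to 41.7 uM; digitonin served as control.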

For assay [9], the target named is Luciferin 4-monooxygenase (Photinus pyralis) (UniProt P08659). Kind of assay: Biochemical firefly luciferase enzyme assay for NPC (AID 624030).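 Further: purified P. pyralis luciferase at 10 nM with luciferin and ATP substrate; series mostly up to about 59 µM; 0% = DMSO and -100% = full luciferase inhibition by PTC124 control; nearly all actives have a fitted effect of over 70% in size.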 The essentials: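 Counter-screen for direct inhibition of the luciferase enzyme by approved-drug library compounds, run at 10 nM enzyme in 50 mM Tris acetate (final). Luminescence was read within 5 min of enzyme-buffer addition and normalized to PTC124 versus DMSO (0%).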
Sequence of Luciferin 4-monooxygenase (Photinus pyralis) (P08659 whole entry, looked up): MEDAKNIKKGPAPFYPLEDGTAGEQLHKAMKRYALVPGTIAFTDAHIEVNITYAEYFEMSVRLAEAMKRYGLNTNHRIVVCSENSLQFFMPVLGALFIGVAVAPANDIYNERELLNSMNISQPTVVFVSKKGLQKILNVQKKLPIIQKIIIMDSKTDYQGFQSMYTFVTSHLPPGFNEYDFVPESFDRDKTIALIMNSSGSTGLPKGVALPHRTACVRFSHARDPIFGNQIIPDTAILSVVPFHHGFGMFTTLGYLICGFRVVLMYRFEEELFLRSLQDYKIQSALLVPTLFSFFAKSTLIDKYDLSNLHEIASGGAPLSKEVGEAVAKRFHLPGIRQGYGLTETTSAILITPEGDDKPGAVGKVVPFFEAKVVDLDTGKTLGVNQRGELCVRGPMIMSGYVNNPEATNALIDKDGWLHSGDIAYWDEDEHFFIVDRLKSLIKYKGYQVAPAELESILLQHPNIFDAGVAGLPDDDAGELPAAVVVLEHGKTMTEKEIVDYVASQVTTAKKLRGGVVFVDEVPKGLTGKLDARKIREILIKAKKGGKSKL

Where [10] appears, read: measured here: PEO1 parental Z-AUC.

Results filed as inconclusive are left out. Activity calls are given as the source filed them. Unless noted, the call rests on the fitted dose curve; in most records, active means well fitted curve in the direction sought with a large enough effect; inconclusive means small, poorly fitted or top-dose-only effect, or another doubt; inactive means no such curve, though single readings can be large; an effect the other way counts as inactive or inconclusive.

Sequence of Glutathione peroxidase 1 (Homo sapiens) (P07203 whole entry, looked up): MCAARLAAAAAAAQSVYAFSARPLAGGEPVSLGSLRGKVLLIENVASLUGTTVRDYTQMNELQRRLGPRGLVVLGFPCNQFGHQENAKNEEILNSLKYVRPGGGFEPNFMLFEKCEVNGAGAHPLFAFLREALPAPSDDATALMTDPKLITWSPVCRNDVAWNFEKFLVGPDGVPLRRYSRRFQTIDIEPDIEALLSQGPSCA
Sequence of Phospholipid hydroperoxide glutathione peroxidase GPX4 (Homo sapiens) (P36969 whole entry, looked up): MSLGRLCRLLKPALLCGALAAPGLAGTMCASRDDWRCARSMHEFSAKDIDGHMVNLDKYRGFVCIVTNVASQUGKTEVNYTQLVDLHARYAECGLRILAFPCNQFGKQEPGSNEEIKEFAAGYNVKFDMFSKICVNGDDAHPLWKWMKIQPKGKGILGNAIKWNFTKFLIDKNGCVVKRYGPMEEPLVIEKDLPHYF

Regarding `C[C@H]1CNC(=O)c2cnn3ccc(nc23)N[C@H](C)c2cc(F)ccc2O1`, the Potency is 1.17 µM (active) in assay [1]; 1480 nM (active) in assay [2]; 1180 nM (active) in [3]; 1.55 µM (active) in assay [6]; 4.43 µM (active) in assay [7]. For the same compound, the Potency result in assay [4] and in assay [5] was “inactive” throughout. Moreover, the Z-AUC in assay [6] (setting [10]) is -2.09; in assay [6] (measured here: PEO4 Z-AUC), -2.06.
In the case of `CN1CCCN(C(=O)c2cccc(-c3ccc(/C=C4/C(=O)Nc5ccc(Cl)cc54)o3)c2)CC1`, the figures for the Potency in assay [1], in assay [2] and in assay [3] were 8.29 µM (active), 186 nM (active) and 166 nM (active), respectively. The Potency entry in [4] and in [5] was “inactive” in each case. The Z-AUC is 0.657 (inactive) in assay [6], -0.436 in assay [6] (setting [10]) and -0.635 in assay [6] (measured here: PEO4 Z-AUC).
Regarding `O=C(Nc1ccc(OC(F)(F)Cl)cc1)c1cnc(N2CC[C@@H](O)C2)c(-c2ccn[nH]2)c1`, the Potency entry in [1], in [4] and in assay [5] was “inactive” throughout. Besides, the results for the Potency in assay [2] and in assay [3] were 16600 nM (active) and 14800 nM (active), respectively. Also, the Z-AUC was -1.46 (inactive) in assay [6], -0.874 in [6] (setting [10]) and -0.386 in assay [6] (measured here: PEO4 Z-AUC).
Take `N=C1S/C(=C\c2ccc(-c3ccc4c(c3)C(=O)NC4=O)o2)C(=O)N1c1ccc(Br)cc1`: the Potency result in [1], in assay [2], in assay [3] and in assay [4] was “inactive” each time.
For the compound `O=C1CC[C@H](N2Cc3c(OCc4ccc(CN5CCOCC5)cc4)cccc3C2=O)C(=O)N1`, the Potency entry in assay [1], in [4] and in [5] was “inactive” in each case. Moreover, the Potency was 16.6 nM (active) in assay [2] and 33.2 nM (active) in assay [3].
Consider `CC(C)=CCC[C@](C)(O[C@@H]1O[C@H](CO[C@@H]2O[C@H](CO)[C@@H](O)[C@H](O)[C@H]2O)[C@@H](O)[C@H](O)[C@H]1O)[C@H]1CC[C@]2(C)[C@@H]1[C@H](O)C[C@@H]1[C@@]3(C)CC[C@H](O[C@@H]4O[C@H](CO)[C@@H](O)[C@H](O)[C@H]4O[C@@H]4O[C@H](CO)[C@@H](O)[C@H](O)[C@H]4O)C(C)(C)[C@@H]3CC[C@]12C`, for which the Potency result in assay [1], in [2], in [3], in [8], in [4] and in assay [5] was “inactive” throughout. Besides, the results for the Z-AUC in [6], in assay [6] (setting [10]) and in assay [6] (measured here: PEO4 Z-AUC) were 1.47 (inactive), 1.48 and 1.64, respectively.
Take `COC[C@@H](c1ccc(C(F)(F)F)cc1)N1CCN(C2(C)CCN(C(=O)c3c(C)ncnc3C)CC2)C[C@@H]1C`: the Potency entry in assay [9], in [1], in [2], in [3], in assay [8] and in [4] was “inactive” each time. Further, the Potency entry in assay [5] is “inactive”.
Regarding `O=C1OC(COc2ccccc2[N+](=O)[O-])CC1Cc1ccccc1` (stereo unspecified), the Potency entry in assay [1], in assay [2], in assay [3], in [4] and in assay [5] was “inactive” each time. Moreover, the Z-AUC in assay [6] is -0.926 (inactive); in assay [6] (setting [10]) it was -0.0369; in [6] (measured here: PEO4 Z-AUC), -0.342.
Consider `COc1cc2c3c(n(CCCNCCO)c(=O)c2cc1OC)-c1cc2c(cc1C3=O)OCO2`, for which the Potency was 5.87 µM (active) in assay [1], 26.3 nM (active) in assay [2], 29.5 nM (active) in assay [3] and 0.0078 µM (active) in [6]. The Potency entry in assay [4] and in assay [5] was “inactive” in each case. In addition, the Z-AUC in assay [6] (setting [10]) was -2.45; in [6] (measured here: PEO4 Z-AUC) it was -1.56.
With `N#Cc1ccnc(N2C(=O)CC[C@H]2C(=O)N(c2cncc(F)c2)C(C(=O)NC2CC(F)(F)C2)c2ccccc2Cl)c1` (stereo partly specified), the Potency result in assay [1], in assay [2], in assay [3], in assay [4] and in [5] was “inactive” each time.
